According to PMC8222333, “AsCas12a ultra nuclease facilitates the rapid generation of therapeutic cell medicines”:

Assays:
dAsCas12a WT = dAsCas12a WT (Acidaminococcus sp., UniProt U2UMQ6 1-1307, D908A;E993A;D1235A); assay: Spec-seq (native PAGE EMSA with sequencing of bound and unbound); 25 mM Tris-HCl pH 7.4, 150 mM KCl, 5 mM MgCl2, 10% glycerol, 1 mM DTT, 40 ng/uL salmon sperm DNA; 400 nM Cas12a, 480 nM crRNA, 50 nM library, 37 C 1 h; native P; high values mean tight binding
dAsCas12a Ultra = dAsCas12a Ultra (Acidaminococcus sp., UniProt U2UMQ6 1-1307, M537R;F870L;D908A;E993A;D1235A); assay: Spec-seq (native PAGE EMSA with sequencing of bound and unbound); 25 mM Tris-HCl pH 7.4, 150 mM KCl, 5 mM MgCl2, 10% glycerol, 1 mM DTT, 40 ng/uL salmon sperm DNA; 400 nM Cas12a, 480 nM crRNA, 50 nM library, 37 C 1 h; native PAGE at room temperature; high values mean tight binding; settings: protein: recombinant
dAsCas12a E174R = dAsCas12a E174R (Acidaminococcus sp., UniProt U2UMQ6 1-1307, E174R;D908A;E993A;D1235A); assay: as above; settings: protein: recombinant;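 further: relative affinity from the bound to unbound sequence frequency ratio in Spec-seq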
dAsCas12a S542R = dAsCas12a S542R (Acidaminococcus sp., UniProt U2UMQ6 1-1307, S542R;D908A;E993A;D1235A); assay: as above; settings: protein: recombinant;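 further: relative affinity from the bound to unbound sequence frequency ratio in Spec-seq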
dAsCas12a K548R = dAsCas12a K548R (Acidaminococcus sp., UniProt U2UMQ6 1-1307, K548R;D908A;E993A;D1235A); assay: as above; settings: protein: recombinant
d-enCas12a = d-enCas12a (Acidaminococcus sp., UniProt U2UMQ6 1-1307, E174R;S542R;K548R;D908A;E993A;D1235A); assay: as above; settings: protein: recombinant
d-enCas12a-Ultra = d-enCas12a-Ultra (Acidaminococcus sp., UniProt U2UMQ6 1-1307, E174R;S542R;K548R;M537R;F870L;D908A;E993A;D1235A); assay: as above; settings: protein: recombinant;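 further: relative affinity from the bound to unbound sequence frequency ratio in Spec-seq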

B1: GTTG (dsDNA)
DNA 1: GCTATCTAGTGCTCAGTACGCACTGGTTGAGGAAACTTCTGGCAGGACCAGGTCATGAGATCGGAAGAGCACACGTCTGAACTCCAGTCA
DNA 2: TGACTGGAGTTCAGACGTGTGCTCTTCCGATCTCATGACCTGGTCCTGCCAGAAGTTTCCTCAACCAGTGCGTACTGAGCACTAGATAGC
RNA: AAUUUCUACUCUUGUAGAUAGGAAACUUCUGGCAGGACC
binding signal (dAsCas12a WT): -7.73 lnKA
binding signal (dAsCas12a Ultra): -5.6 lnKA
binding signal (dAsCas12a E174R): -5.33 lnKA
binding signal (dAsCas12a S542R): -5.32 lnKA
binding signal (dAsCas12a K548R): -6.8 lnKA
binding signal (d-enCas12a): -1.41 lnKA
binding signal (d-enCas12a-Ultra): -0.361 lnKA

B2: GTTT (dsDNA)
DNA 1: GCTATCTAGTGCTCAGTACGCACTGGTTTAGGAAACTTCTGGCAGGACCAGGTCATGAGATCGGAAGAGCACACGTCTGAACTCCAGTCA
DNA 2: TGACTGGAGTTCAGACGTGTGCTCTTCCGATCTCATGACCTGGTCCTGCCAGAAGTTTCCTAAACCAGTGCGTACTGAGCACTAGATAGC
RNA: AAUUUCUACUCUUGUAGAUAGGAAACUUCUGGCAGGACC
binding signal (dAsCas12a WT): -8.41 lnKA
binding signal (dAsCas12a Ultra): -7.18 lnKA
binding signal (dAsCas12a E174R): -6.98 lnKA
binding signal (dAsCas12a S542R): -7.04 lnKA
binding signal (dAsCas12a K548R): -8.38 lnKA
binding signal (d-enCas12a): -2.65 lnKA
binding signal (d-enCas12a-Ultra): -0.552 lnKA

B3: TATA (dsDNA)
DNA 1: GCTATCTAGTGCTCAGTACGCACTGTATAAGGAAACTTCTGGCAGGACCAGGTCATGAGATCGGAAGAGCACACGTCTGAACTCCAGTCA
DNA 2: TGACTGGAGTTCAGACGTGTGCTCTTCCGATCTCATGACCTGGTCCTGCCAGAAGTTTCCTTATACAGTGCGTACTGAGCACTAGATAGC
RNA: AAUUUCUACUCUUGUAGAUAGGAAACUUCUGGCAGGACC
binding signal (dAsCas12a WT): -8 lnKA
binding signal (dAsCas12a Ultra): -7.14 lnKA
binding signal (dAsCas12a E174R): -4.71 lnKA
binding signal (dAsCas12a S542R): -6.54 lnKA
binding signal (dAsCas12a K548R): -6.91 lnKA
binding signal (d-enCas12a): -0.769 lnKA
binding signal (d-enCas12a-Ultra): -0.324 lnKA

B4: TATC (dsDNA)
DNA 1: GCTATCTAGTGCTCAGTACGCACTGTATCAGGAAACTTCTGGCAGGACCAGGTCATGAGATCGGAAGAGCACACGTCTGAACTCCAGTCA
DNA 2: TGACTGGAGTTCAGACGTGTGCTCTTCCGATCTCATGACCTGGTCCTGCCAGAAGTTTCCTGATACAGTGCGTACTGAGCACTAGATAGC
RNA: AAUUUCUACUCUUGUAGAUAGGAAACUUCUGGCAGGACC
binding signal (dAsCas12a WT): -8.56 lnKA
binding signal (dAsCas12a Ultra): -7.72 lnKA
binding signal (dAsCas12a E174R): -6.33 lnKA
binding signal (dAsCas12a S542R): -7.21 lnKA
binding signal (dAsCas12a K548R): -6.57 lnKA
binding signal (d-enCas12a): -0.993 lnKA
binding signal (d-enCas12a-Ultra): -0.399 lnKA

B5: TATG (dsDNA)
DNA 1: GCTATCTAGTGCTCAGTACGCACTGTATGAGGAAACTTCTGGCAGGACCAGGTCATGAGATCGGAAGAGCACACGTCTGAACTCCAGTCA
DNA 2: TGACTGGAGTTCAGACGTGTGCTCTTCCGATCTCATGACCTGGTCCTGCCAGAAGTTTCCTCATACAGTGCGTACTGAGCACTAGATAGC
RNA: AAUUUCUACUCUUGUAGAUAGGAAACUUCUGGCAGGACC
binding signal (dAsCas12a WT): -9 lnKA
binding signal (dAsCas12a Ultra): -8.06 lnKA
binding signal (dAsCas12a E174R): -6.65 lnKA
binding signal (dAsCas12a S542R): -7.42 lnKA
binding signal (dAsCas12a K548R): -7.66 lnKA
binding signal (d-enCas12a): -1.93 lnKA
binding signal (d-enCas12a-Ultra): -0.687 lnKA

B6: TCCC (dsDNA)
DNA 1: GCTATCTAGTGCTCAGTACGCACTGTCCCAGGAAACTTCTGGCAGGACCAGGTCATGAGATCGGAAGAGCACACGTCTGAACTCCAGTCA
DNA 2: TGACTGGAGTTCAGACGTGTGCTCTTCCGATCTCATGACCTGGTCCTGCCAGAAGTTTCCTGGGACAGTGCGTACTGAGCACTAGATAGC
RNA: AAUUUCUACUCUUGUAGAUAGGAAACUUCUGGCAGGACC
binding signal (dAsCas12a WT): -8.69 lnKA
binding signal (dAsCas12a Ultra): -6.14 lnKA
binding signal (dAsCas12a E174R): -6.06 lnKA
binding signal (dAsCas12a S542R): -1.93 lnKA
binding signal (d-enCas12a): -0.958 lnKA
binding signal (d-enCas12a-Ultra): -0.245 lnKA

B7: TCTA (dsDNA)
DNA 1: GCTATCTAGTGCTCAGTACGCACTGTCTAAGGAAACTTCTGGCAGGACCAGGTCATGAGATCGGAAGAGCACACGTCTGAACTCCAGTCA
DNA 2: TGACTGGAGTTCAGACGTGTGCTCTTCCGATCTCATGACCTGGTCCTGCCAGAAGTTTCCTTAGACAGTGCGTACTGAGCACTAGATAGC
RNA: AAUUUCUACUCUUGUAGAUAGGAAACUUCUGGCAGGACC
binding signal (dAsCas12a WT): -6.18 lnKA
binding signal (dAsCas12a Ultra): -3.71 lnKA
binding signal (dAsCas12a E174R): -2.54 lnKA
binding signal (dAsCas12a S542R): -4.59 lnKA
binding signal (dAsCas12a K548R): -8.57 lnKA
binding signal (d-enCas12a): -3.31 lnKA
binding signal (d-enCas12a-Ultra): -0.837 lnKA
